Results filed as inconclusive are left out. A call without a number means that no potency is given here. Active and inactive are the calls of the source. Calls come from the whole dose curve; as a rule, active = well fitted curve in the direction sought with a large enough effect; inconclusive = small, poorly fitted or top-dose-only effect, or another doubt; inactive = no such curve, though single readings can be large; an effect the other way counts as inactive or inconclusive.

Assay [1] concerns the target Aldehyde dehydrogenase, mitochondrial (Homo sapiens) (UniProt P05091). In words: qHTS for Inhibitors of the Aldehyde Dehydrogenase Family (ALDH2) Primary screen (AID 2061308). Note: nearly all actives have a fitted effect of over 55% in size. Background: In qHTS, concentration-response curves come from the screen itself.
Assay [2] has as its target Retinaldehyde dehydrogenase 3 (Homo sapiens) (UniProt P47895). Kind of assay: qHTS for Inhibitors of the Aldehyde Dehydrogenase Family (ALDH1A3) Primary screen (AID 2061315).

As to `c1ccc(CNCc2nnc(-c3cc4ccccc4[nH]3)s2)cc1`, the Potency entry in assay [1] and in assay [2] was “inactive” in each case.
Regarding `COC(=O)C1=CC[C@H](c2ccc(C)cc2)N(S(=O)(=O)c2ccc(C)cc2)[C@@H]1c1ccc(C(C)(C)C)cc1`, the Potency entry in assay [1] and in assay [2] was “inactive” throughout.
As for `CCCn1c(C)nc2c(NCCN(C(C)C)C(C)C)nc(C)nc21`, the Potency entry in assay [1] and in assay [2] was “inactive” throughout.
Take `CCCCN(C)C(=O)Cn1nc(-c2cccc(C)c2)ccc1=O`: the Potency entry in assay [1] and in assay [2] was “inactive” in each case.
Regarding `CC(C)(C)[C@H](NC(=O)c1ccc(N)c(Cl)c1)C(=O)N1CCC[C@H]1C(=O)N[C@H](C#N)Cc1nn[nH]n1`, the Potency entry in assay [1] and in assay [2] was “inactive” throughout.
As for `CCC(=O)NC(c1ccco1)c1cc([N+](=O)[O-])c2cccnc2c1O` (stereo not drawn), the Potency result in assay [1] and in assay [2] was “inactive” each time.
For the compound `O=C1CCC2=C1C1(CCCC1)N=C(Nc1nc3ccccc3o1)N2`, the Potency result in assay [1] and in assay [2] was “inactive” throughout.
For `Cc1ccc(NS(=O)(=O)c2ccc3c(c2)CCCC(=O)N3)cc1C`, the Potency entry in assay [1] and in assay [2] was “inactive” each time.
For the compound `CC(C)(C)OC(=O)NCC(=O)NNC(=O)c1cc2ccccc2[nH]1`, the Potency result in assay [1] and in assay [2] was “inactive” each time.
Turning to `COc1ccc(C[C@H](N)C(=O)N[C@@H]2[C@H](O)[C@H](n3cnc4c(N(C)C)ncnc43)O[C@@H]2CO)cc1`, the Potency result in assay [1] and in assay [2] was “inactive” each time.
For `C=CCNc1oc(-c2cccc(Cl)c2)nc1C#N`, the Potency result in assay [1] and in assay [2] was “inactive” in each case.
Turning to `NC(=O)C1CCN(c2nc(-c3ccccc3)cs2)CC1`, the Potency entry in assay [1] and in assay [2] was “inactive” throughout.
For `Cc1cc2c(s1)c1c(C)nn(Cc3ccccc3F)c(=O)c1n2C`, the Potency result in assay [1] and in assay [2] was “inactive” each time.
Regarding `FC(F)(F)c1ccccc1-c1nccc(NCc2ccc(-c3cccnc3)cc2)n1`, the Potency entry in assay [1] and in assay [2] was “inactive” throughout.
As for `O=S(=O)(c1ccsc1)N1CCN(c2nc(-c3cccs3)nc3ccccc23)CC1`, the Potency result in assay [1] and in assay [2] was “inactive” in each case.
As for `Cc1ccc(OCCn2c(CCNC(=O)c3cccc(Br)c3)nc3ccccc32)cc1`, the Potency entry in assay [1] and in assay [2] was “inactive” throughout.
As to `Cc1ccc(OCCn2c(CCNC(=O)c3ccco3)nc3ccccc32)cc1`, the Potency entry in assay [1] and in assay [2] was “inactive” each time.
As for `Cc1ccc(S(=O)(=O)n2cc(C(=O)Nc3ccc(-c4ccccc4)cc3)c3ccccc32)cc1`, the Potency result in assay [1] and in assay [2] was “inactive” each time.
For `CC(C)CC(OC(=O)CNC(=O)c1ccccc1)C(=O)Nc1cc(C(F)(F)F)ccc1Cl` (stereo not drawn), the Potency result in assay [1] and in assay [2] was “inactive” throughout.
Take `c1csc(CCNc2ncnc3ccc(-c4ccc5c(c4)OCO5)cc23)c1`: the Potency entry in assay [1] and in assay [2] was “inactive” throughout.
`Cc1cc2c(s1)c1cnn(Cc3c(F)cccc3F)c(=O)c1n2C`: the Potency result in assay [1] and in assay [2] was “inactive” throughout.
On to `CCCn1c(C)nc2c(NCCO)nc(C)nc21`, for which the Potency result in assay [1] and in assay [2] was “inactive” in each case.
As for `O=[S+]([O-])(Nc1ccccc1F)c1cccc(NC/C=C/c2ccccc2)c1`, the Potency entry in assay [1] and in assay [2] was “inactive” each time.
Consider `Cc1ccc(NC(=O)CN2C(=O)N/C(=C\c3cccn3-c3cccc(-c4nn[nH]n4)c3)C2=O)cc1`, for which the Potency result in assay [1] and in assay [2] was “inactive” each time.
On to `CCCCNC(=S)NCCCc1cnc[nH]1`, for which the Potency entry in assay [1] and in assay [2] was “inactive” throughout.
For `COC(=O)c1ccccc1NC(=O)c1ccc(C#N)cc1`, the Potency entry in assay [1] and in assay [2] was “inactive” throughout.
For the compound `Cc1cc2c(s1)c1cnn(Cc3c(F)ccc(C)c3Cl)c(=O)c1n2C`, the Potency entry in assay [1] and in assay [2] was “inactive” throughout.
`CC1CCC/C=C/C(=O)c2c(O)cc(O)cc2CC(=O)O1` (stereo not drawn): the Potency entry in assay [1] and in assay [2] was “inactive” throughout.
As for `C[C@@H]1CC[C@]2(C(=O)O[C@@H]3O[C@H](CO)[C@@H](O)[C@H](O)[C@H]3O)CC[C@]3(C)C(=CCC4[C@@]5(C)C[C@@H](O)[C@H](O)[C@](C)(C(=O)O)C5CC[C@]43C)[C@@H]2[C@]1(C)O` (stereo partly drawn), the Potency result in assay [1] and in assay [2] was “inactive” in each case.
Turning to `CCCCc1ccc(C(=O)Nc2ccc(S(=O)(=O)Nc3nccs3)cc2)cc1`, the Potency result in assay [1] and in assay [2] was “inactive” throughout.
In the case of `Cn1nnnc1Sc1ncnc2scc(-c3cccc(S(C)(=O)=O)c3)c12`, the Potency entry in assay [1] and in assay [2] was “inactive” in each case.
`NNC(=O)C(C(=O)OCc1ccccc1)c1ccccc1` (stereo not drawn): the Potency entry in assay [1] and in assay [2] was “inactive” each time.
Take `N#CN1CCC(NS(=O)(=O)c2cccc(F)c2)C1` (stereo not drawn): the Potency result in assay [1] and in assay [2] was “inactive” in each case.
For the compound `N#Cc1cc(NC(=O)Nc2nnc(-c3ccncc3)s2)ccc1Br`, the Potency result in assay [1] and in assay [2] was “inactive” in each case.
With `Cc1ccc(S(=O)(=O)Nc2cccc3ccc(C)nc23)cc1`, the Potency result in assay [1] and in assay [2] was “inactive” each time.
As for `Cc1ccc(NS(=O)(=O)c2cc3c(cc2N(C)CCN(C)C)NC(=O)CC3)cc1C`, the Potency result in assay [1] and in assay [2] was “inactive” in each case.
As to `COc1c2c(c(C)c3c1C(=O)OC3)OC1(C)CC(O)C3(O)C(C)(C)OC(=O)CCC3(C)C1C2` (stereo not drawn), the Potency result in assay [1] and in assay [2] was “inactive” in each case.
With `O=C(OCC#CCSc1nnc(-c2cccc3ccccc23)o1)c1ccc(C(F)(F)F)cc1`, the Potency result in assay [1] and in assay [2] was “inactive” each time.
Consider `Brc1cnc2nc(SCc3ccccn3)[nH]c2c1`, for which the Potency entry in assay [1] and in assay [2] was “inactive” throughout.

These data come from PubChem BioAssay (NCATS).
